Reference: paper PMC12136788
Numbering of substitutions follows the chain as printed. Over roughly 5,800 sequences, “enrichment r” has its median near 0.68; the highest 2% begin near 11. The sample holds the highest values, similar sequences and a random draw of the others, so the mix is not that of the screen.

T1: UNK ZnF1-6 (called full-length) (human, UniProt Q9C0B0 30-357)
T1 sequence: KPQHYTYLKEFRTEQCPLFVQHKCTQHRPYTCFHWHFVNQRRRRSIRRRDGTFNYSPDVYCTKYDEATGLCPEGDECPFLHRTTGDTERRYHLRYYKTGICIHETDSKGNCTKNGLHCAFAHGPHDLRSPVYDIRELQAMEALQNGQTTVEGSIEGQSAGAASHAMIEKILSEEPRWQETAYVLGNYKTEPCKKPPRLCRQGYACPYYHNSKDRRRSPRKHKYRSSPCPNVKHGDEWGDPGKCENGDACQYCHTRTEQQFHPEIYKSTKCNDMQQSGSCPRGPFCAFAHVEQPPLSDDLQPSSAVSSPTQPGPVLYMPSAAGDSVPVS

B1: ENSG00000136451:be:win_3701|3pUTR|ENSG00000136451|bound_else_gene|NA|bound_elsewhere_windowed (ssRNA)
RNA: GGGAGUUCUACAGUCCGACGAUCUCUCUGGUGGGCUGGCAGUCAUAAUUCACAAUUCAGACAGCCCAGGCUUCCUCCACAGUGGUCCAAGGAGCAGUCCUCAGUGGGGGCAGGUGUGGGCCCUACCCCUAAGCUAGAAUGUGGCAACAGAGGAUUGAGCAUCA
B2: ENSG00000107863:be:win_451|CDS|ENSG00000107863|bound_else_gene|NA|bound_elsewhere_windowed (ssRNA)
RNA: GGGAGUUCUACAGUCCGACGAUCUUGGAACUUAGUGUUAUGCCAAAAGAUGAAGACAUUCUCCAAGUGCUACAGUUUACAAAGGAUGUCACAGCACUGGCAUAUUCUCAAGAUGCCUACCUGAAAGGCAACGAAGCUUAUAGCCAACAGAGGAUUGAGCAUCA
B3: chr9:96387934:96388035:-|3pUTR|ENSG00000165244|msi1|total|mutant (ssRNA)
RNA: GGGAGUUCUACAGUCCGACGAUCAAUAUUUUGUAAAUAUGGACUGCACAGUACAGGGCCGAAAACUACAUAUUGUGGGAAGCCCGAUUUUGCAAGUUUAAUGCAUUCAUUGGAAGCAGUUCUCACAGGAAGCACUUUCUGAAUCAACAGAGGAUUGAGCAUCA
B4: chr20:32237940:32238012:+|3pUTR|ENSG00000101346|msi1_unk|FALSE|overlapping (ssRNA)
RNA: GGGAGUUCUACAGUCCGACGAUCUUUCAAAGAUACAAAUAUUUACAUAGUUUUAAUCAUGUAAUAUAUACAAUUUAAUGUCCUAGUGUUUUACUUAAUAGUGUAUCAUGUUUUCCCUGUUGGUAUGUAGCCUGGAUAAAUGCUCAACAGAGGAUUGAGCAUCA
B5: chr17:3662948:3663056:-|3pUTR|ENSG00000213977|unk|total|mutant (ssRNA)
RNA: GGGAGUUCUACAGUCCGACGAUCAGUUUGAUACAAAAUGUUUUUAUCGUACUCUUUGGAGAUGCCCAUUCUACUUUUGAAUUCCGCUUUUACUAAUUCGCAUCUGGAAGCUCAGCAAGUGCACAAGCCUUACUUUGGUUACCGCAACAGAGGAUUGAGCAUCA
B6: chr5:76617584:76618642:-|CDS|ENSG00000164220|control|control|control (ssRNA)
RNA: GGGAGUUCUACAGUCCGACGAUCUGAUGGCUUAUAUUUUAUAUAUCUCAUAGCUUUGUGCCUGGGUAGUCUUAAUAGUUGCUUAGAUCCAUUCCUUUAUUUUCUCAUGUCAAAAACCAGAAAUCACUCCACUGCUUACCUUACCAACAGAGGAUUGAGCAUCA
B7: chr4:168927217:168927233:+|3pUTR|ENSG00000129116|msi1_unk|total|mutant (ssRNA)
RNA: GGGAGUUCUACAGUCCGACGAUCAACCACCCAAAUGACCAAGGCAUAUACCGUAUUUGGAGGAAUCAGGGGUUUGGAAGGAGCCGGGAGGAGAAUGAAGGAAAAUGCAACCAGCAUGAUUACCGUGUGUUCAUUCCGAUAAAACAACAGAGGAUUGAGCAUCA
B8: ENSG00000198589:be:win_7401|CDS|ENSG00000198589|bound_else_gene|NA|bound_elsewhere_windowed (ssRNA)
RNA: GGGAGUUCUACAGUCCGACGAUCUUCUCAACUACUCAUAGAGCCCCAUCCUCCCAGAGGUUCUGCCAUGCAAGUGAGUCCAUUGAUGUUCACAGACAAAGCCCAGCAGGAUGUUAUCAUGGUCCUCAAGUUUCCCUCCAACUCCAACAGAGGAUUGAGCAUCA
B9: chr5:128187618:128187661:+|3pUTR|ENSG00000064651|msi1_unk|total|mutant (ssRNA)
RNA: GGGAGUUCUACAGUCCGACGAUCUCCUUUAUAAGUCAUUAAAAUAAUGUUUCAUCAAAUGGUUAAAUGGACCACUGGUUUCUCCGAGAAAUGUUUUCCGGCUUAAUUCAUUCAAUUGUCAAGUACACUCCGUCUUAAUACACUCAACAGAGGAUUGAGCAUCA
B10: chr1:159061598:159062691:-|three_prime_utr|ENSG00000163568|control|control|control (ssRNA)
RNA: GGGAGUUCUACAGUCCGACGAUCUCAAUCAGAUUGUAAGUUACCUGAAAGCUGCAGUUCACAGGCUCCUCUCUCCACCAAAUUAGGAUAGAAUAAUUGCUGGAUAAACAAAUUCAGAAUAUCAACAGAUGAUCACAAUAAACACAACAGAGGAUUGAGCAUCA
B11: chrX:107070192:107070425:-|CDS|ENSG00000089682|control|control|control (ssRNA)
RNA: GGGAGUUCUACAGUCCGACGAUCCGUUCUAGGAGCCAAAUGGCAGAAAAGGACUGGGAGGACCUCAACAUUUAGUAUUCUCUUAGUUUCCUUGCUUUCAGAAACAGUGUUCACAUCUUCAGCCAUGUAUGGCAUUCCCCAUCUCAACAGAGGAUUGAGCAUCA
B12: chr10:95606323:95606429:-|3pUTR|ENSG00000059573|unk|FALSE|bound_elsewhere (ssRNA)
RNA: GGGAGUUCUACAGUCCGACGAUCCCAUGGCUGCUUUGUGUCACCUCAGUGACUUACAGUCCCCCUUGGCAUUUAGUUGGUACUAGAGCCAGUCAUCCUUAACAAAUCUUUUCACAUUUUAUUUCUUUCACAUGUAGUCAUCUUCAACAGAGGAUUGAGCAUCA
B13: chr10:95606323:95606429:-|3pUTR|ENSG00000059573|unk|total|mutant (ssRNA)
RNA: B12 RNA with U73C, A74C, U83C, A84C, U134C, A135C
B14: chr14:106116634:106116941:-|CDS|ENSG00000211941|control|control|control (ssRNA)
RNA: GGGAGUUCUACAGUCCGACGAUCUGGAUCCGCCAGGCUCCAGGGAAGGGGCUGGAGUGGGUUUCAUACAUUAGUAGUAGUAGUAGUUACACAAACUACGCAGACUCUGUGAAGGGCCGAUUCACCAUCUCCAGAGACAACGCCCAACAGAGGAUUGAGCAUCA

These binders were tested against T1, UNK ZnF1-6 (called full-length) (assay: nsRBNS (natural sequence RNA bind-n-seq); RBNS binding buffer (assumed for nsRBNS): 25 mM Tris pH 7.5, 150 mM KCl, 3 mM MgCl2, 0.01% Triton X-100, 500 ug/ml BSA, 20 U/ml SUPERase-In, 4 C; UNK is unkempt and MSI1 is Musashi-1; names of the RNAs are library labels; protein concentration not given here; high values mean tight binding).

First: B1
Second: B2
The binding signal of the first is higher: 0.776 enrichment R for the first, 0.399 enrichment R for the second.

First: B3
Second: B4
The binding signal of the first is lower: 0.299 enrichment R for the first, 4.06 enrichment R for the second.

Compared with B5, B6 is higher in binding signal: 0.437 enrichment R for the first, 4.63 enrichment R for the second.

Going from B7 to B8, the binding signal falls from 0.58 enrichment R to 0.555 enrichment R.

Going from B9 to B10, the binding signal rises from 0.678 enrichment R to 1.86 enrichment R.

Going from B11 to B12, the binding signal rises from 3.69 enrichment R to 15.5 enrichment R.

First: B13
Second: B14
The binding signal of the first is higher: 6.24 enrichment R for the first, 1.12 enrichment R for the second.
